Assays:
Format in all cases: functional
Plasmodium falciparum [1] = experiment: GSK_TCMDC: Inhibition of Plasmodium falciparum 3D7 in whole red blood cells, using parasite LDH activity as an index of growth. Test compounds present at 2uM
Plasmodium falciparum [2] = experiment: GSK_TCMDC: Inhibition of Plasmodium falciparum Dd2 in whole red blood cells, using parasite LDH activity as an index of growth. Test compounds present at 2uM
HepG2 = experiment: GSK_TCMDC: Percent inhibition of human HepG2 cell line. Test compounds present at 10uM.

Compound | Inhibition (Plasmodium falciparum [1]) [%] | Inhibition (Plasmodium falciparum [2]) [%] | Inhibition (HepG2) [%]
COc1cc(NC(=O)c2ccc3c(=O)n(Cc4ccccc4)c(=S)[nH]c3c2)cc(OC)c1OC | 94 | 47 | 6
OCCN1CCN(C(=S)NC2CCCCC2)CC1 | 93 | 0 | 49
O=C(NOCCCCOc1ccc(Cl)c(Cl)c1)c1ccccc1 | 98 | 1 | 2
CN1CCN(Cc2cc3cc(NC(=O)/C=C/c4cccc(Cl)c4)ccc3s2)CC1.Cl | 100 | 72 | 54
Cl.c1cc(CNC2Cc3ccccc3C2)cc(-c2cnc(N3CCNCC3)nc2)c1 | 93 | 65 | 43
COc1ccc2nc3cc(Cl)ccc3c(NCCN3CCN(C)CC3)c2c1.Cl | 100 | 99 | 29
CCOC(=O)c1cccc(NC(=O)Nc2cccc(-c3ncc(OCCCN)c4c3nc(-c3nonc3N)n4CC)c2)c1.O=C(O)C(F)(F)F | 100 | 98 | 16
O=C(Nc1ccc(Cl)cc1)c1ccc(CN2CCCN(Cc3cccc(Cl)c3)CC2)cc1.O=C(O)C(F)(F)F | 96 | 15 | 53
CCc1cn2c3c(cc(C(=O)N[C@@H](Cc4ccccc4)[C@H](O)CNC4CCCCC4)cc13)N(CC)S(=O)(=O)CC2.O=CO | 98 | 98 | 8
Cc1cccc2nc(-c3cccc(-c4cccc(NC(=O)c5csnn5)c4)c3)[nH]c12 | 98 | 49 | 10
COc1cc2nc(Nc3ccc(C)cc3)nc(Nc3ccc(C)cc3)c2cc1OC.Cl | 100 | 100 | 99
CC(C)C[C@@H](/C=N/N1CCOC1=O)NC(=O)[C@H](CC(C)C)NC(=O)c1ccc(OCCN2CCOCC2)cc1 | 92 | 87 | 5
Cn1cc(CCNc2ccnc(N3CCC(c4ncc[nH]4)CC3)n2)c2ccccc21 | 92 | 5 | 12
CCc1cc2c3c(N)nc(N)nc3ccc2n1CC | 93 | 0 | 62
Br.CC1(C)NC(N)=NC(=N)N1OCCCOc1c(Cl)cc(Cl)cc1Cl | 94 | 97 | 65
Cc1cc(NC(=O)Nc2ccc(Oc3ccccc3)cc2)c2ccccc2n1 | 91 | 28 | 2
CN1CCC(c2c[nH]c3ccc(NC(=O)Nc4ccc(-c5ccncc5)c(Cl)c4Cl)cc23)CC1 | 100 | 19 | 27
COc1ccc2[nH]c(C)cc(=NN=Cc3cc(OC)c(OC)cc3OC)c2c1 | 100 | 56 | 1
CN1CCN(c2ccnc3ccc(NC(=O)Nc4ccc(Cl)cc4)cc23)CC1 | 100 | 99 | 11
CCCCNCc1ccc(-c2nc(CN(CCCn3ccnc3)C(=O)NC3CC3c3ccccc3)cs2)cc1.O=C(O)C(F)(F)F (stereo not given) | 100 | 34 | 21

Compound | Inhibition (Plasmodium falciparum [1]) [%] | Inhibition (Plasmodium falciparum [2]) [%] | Inhibition (HepG2) [%]
CCCC(=O)NC(NC(=S)Nc1ccc([N+](=O)[O-])cc1)C(Cl)(Cl)Cl (stereo not given) | 93 | 14 | 10
CC(C)CCNC(=N)c1ccc(OCCCCCOc2ccc(C(=N)NCCC(C)C)cc2)cc1.Cl | 98 | 94 | 5
COc1ccccc1CN1CCC(NC(=O)c2ccc(-c3cccc(C(F)(F)F)c3)s2)CC1.O=C(O)C(F)(F)F | 85 | 12 | 83
O=C(Nc1cc(Oc2ccc(O)cc2)cc([N+](=O)[O-])c1)c1cc(-c2ccc(F)cc2)no1 | 88 | 37 | 61
O=C(O)C(F)(F)F.c1cc(CN2CCCCC2)cc(-c2cccc(-c3nc4ccccc4[nH]3)c2)c1 | 100 | 37 | 39
CC(=O)Nc1ccc(CN2CCC(NC(=O)c3cc(-c4ccc(N(C)C)cc4)cs3)C2)cc1.O=C(O)C(F)(F)F (stereo not given) | 83 | 1 | 15
CCOC(=O)N1CCN(CCCCNc2c3ccc(Cl)cc3nc3ccc(OC)cc23)CC1.Cl | 100 | 98 | 25
COc1ccc(C(=O)CCC(=O)N(Cc2ccc(-c3ccc(CNCCc4ccc(S(C)(=O)=O)cc4)cn3)cc2)C2CC3CCC2C3)cc1F.O=C(O)C(F)(F)F (stereo not given) | 97 | 34 | 5
CN1CCN(CCCN(Cc2ccc(-c3cccc(CNC4CCCC4)c3)cc2)C(=O)/C=C/c2ccccc2)CC1.O=C(O)C(F)(F)F | 100 | 87 | 36
CCOC(=O)Cn1ccc2c(NCc3ccccc3)nc(C)nc21 | 96 | 0 | 64
Fc1ccc2[nH]c(-c3ccc(-c4ccc(CN5CCN(c6ccncc6)CC5)cc4)cc3)nc2c1.O=C(O)C(F)(F)F | 100 | 100 | 37
CCN(CC)C(=O)C1CCCN(c2cc(C)nc(Nc3ccc(Cl)cc3)n2)C1 (stereo not given) | 94 | 64 | 13
CN1CCN(CCCN(Cc2cccc(-c3ccc(CNC4CCCC4)cc3)c2)C(=O)CCC2CCCC2)CC1.O=C(O)C(F)(F)F | 97 | 84 | 16
Cc1cccc2nc(-c3ccc(-c4cccc(NCc5cn6cccnc6n5)c4)cc3)[nH]c12 | 94 | 63 | 9
COc1cc(Cc2cnc(N)nc2N)cc(OC)c1OCCCCCN1C(=O)c2ccccc2C1=O | 97 | 4 | 5
COc1ccc(-c2cncc(-c3ccc(OC)c(OC)c3)n2)cc1OC.Cl | 95 | 90 | 6
Cc1cccc2nc(-c3cccc(-c4ccc(NC(=O)C(=O)c5cccn5C)cc4)c3)[nH]c12 | 100 | 46 | 45
O=C(NCCOc1ccccc1)[C@H](Cc1ccccc1)Nc1ccnc(NCC2CCCCC2)n1.O=C(O)C(F)(F)F | 96 | 73 | 80
FC(F)(F)c1cccc(C=NNc2nc3ccccc3[nH]2)c1 | 100 | 99 | 1
Fc1ccc(Nc2ccnc3cc(-c4ccc(CNCCN5CCOCC5)o4)ccc23)c(Cl)c1 | 100 | 99 | 34

Compound | Inhibition (Plasmodium falciparum [1]) [%] | Inhibition (Plasmodium falciparum [2]) [%] | Inhibition (HepG2) [%]
Cc1c(F)cc(C(=O)NC2CC2)cc1-c1ccc2c(cnn2S(=O)(=O)c2ccc(C#N)cc2)c1 | 97 | 92 | 17
N#Cc1ccc(C(=O)NC2CCN(CCCCCNC(=O)/C=C/c3ccc(Cl)c(Cl)c3)CC2)cc1 | 98 | 1 | 13
CN(C)CCCOc1ccc(CN2CC[C@H](NC(=O)c3ccc(Cl)c(Cl)c3)C2)c2ccccc12.O=C(O)C(F)(F)F | 100 | 97 | 81
O=C(/C=C/c1ccc(Cl)cc1)NCCCCCN1CCN(C(=O)Nc2ccc(Cl)c(C(F)(F)F)c2)CC1 | 94 | 5 | 18
Cc1[nH]c(C)c(-c2ccc(-c3ccccc3Cl)nc2)c(=O)c1Cl | 98 | 97 | 0
Cc1oc(-c2ccccc2)nc1CCOc1ccc(C[C@H](Nc2ccccc2C(=O)c2ccccc2)C(=O)NCc2ccccn2)cc1 | 88 | 54 | 0
CN(C)CC(O)C(c1ccccc1)c1cccc(Br)c1.Cl (stereo not given) | 98 | 9 | 22
O=C(c1cc(-c2ccco2)n[nH]1)N1CCN(S(=O)(=O)c2ccc(Cl)cc2)CC1 | 96 | 95 | 0
CC(=O)Nc1ccc2[nH]cc(C3CCN(CC4CCN(C(=O)/C=C/c5ccc(Cl)c(Cl)c5)CC4)CC3)c2n1 | 100 | 99 | 21
CCCCCN1CCCCC(NS(=O)(=O)c2ccc(C(=O)Nc3ccc(C(F)(F)F)cc3)cc2)C1.O=C(O)C(F)(F)F (stereo not given) | 89 | 0 | 34
OC(CNc1ccnc(Nc2cccc(OCCCN3CCOCC3)c2)n1)c1ccccc1 (stereo not given) | 97 | 25 | 48
Cc1cc(N[C@@H](CC(C)C)C(=O)NCc2cccc(F)c2)nc(NCCc2ccc(F)cc2)n1.O=C(O)C(F)(F)F | 90 | 6 | 0
CN1CCN(CCCN(Cc2csc(-c3ccc(CNCc4ccccc4)cc3)n2)C(=O)c2cc(F)cc(F)c2)CC1.O=C(O)C(F)(F)F | 97 | 53 | 60
COC(=O)c1cccc(OCCNC2CCN(C[C@H](O)c3ccnc4ccc(OC)cc34)CC2)c1.O=C(O)C(=O)O | 100 | 96 | 0
Cc1cc(C(=O)CSc2nc3ccccc3n2-c2ccccc2)c(C)n1C1CCS(=O)(=O)C1 (stereo not given) | 92 | 0 | 0
CCc1ccc(CN2CCC(CNC(=O)c3cc(-c4cccc(Cl)c4)cs3)C2)cc1.O=C(O)C(F)(F)F (stereo not given) | 88 | 19 | 27
CCOC(=O)c1cc(C(=O)NCCCCN2CCC(c3ccc4c(c3OC)CCCC4)CC2)ccc1-c1ccc(C(F)(F)F)cc1 | 100 | 60 | 100
COCCNCc1nc(-c2ccc3c(Nc4ccc(F)c(O)c4)ccnc3c2)cs1 | 100 | 99 | 0
Cc1nc(N)nc(N)c1Oc1cccc(Cl)c1.O=S(=O)(O)O | 94 | 0 | 49
CCCc1cc(OC)c(C[C@H]2c3cc(O)c(Cl)cc3CCN2C)cc1OC.Cl | 97 | 98 | 0
